Results: PubChem BioAssay AID1159580 (chemical genetic matrix, 2015)
Hit rate of the full screen: of about 5,500 compounds, about 2,000 (36%) were called active. Roughly 18% stayed inconclusive and do not appear here. Cut-off read from the data, not from the text of the source: active = normalized growth mostly below about 0.91 (no sharp cut-off); inconclusive = no clear call, values can overlap the other calls; inactive = mostly above about 0.92. This is one part of the list.

Experiment: chemical genetic growth profiling, strain panel (AID 1159580);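 note: tested at 20 µM; growth read once vehicle control cultures reached saturation at 30 °C; 1 = growth at the plate median or of vehicle wells; lower values mean less growth of the strain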
Details: growth OD

Measured: normalized growth

CCCN(CCC)S(=O)(=O)c1ccc(C(=O)NCC(=O)O)cc1
inactive: S. cerevisiae deletion strains, locus YAL013W, strain DEP1, hits give low values 1.01 | S. cerevisiae deletion strains, locus YBR229C, strain ROT2, hits give low values 1 | S. cerevisiae deletion strains, locus YDL101C, strain DUN1, hits give low values 1 | S. cerevisiae deletion strains, locus YDL134C, strain PPH21, hits give low values 0.996 | S. cerevisiae deletion strains, locus YDR150W, strain NUM1, hits give low values 0.907 | S. cerevisiae deletion strains, locus YEL061C, strain CIN8, hits give low values 1.02 | S. cerevisiae deletion strains, locus YGR078C, strain PAC10, hits give low values 0.998 | S. cerevisiae deletion strains, locus YHR030C, strain SLT2, hits give low values 1.03 | S. cerevisiae deletion strains, locus YHR087W, strain rtc3, hits give low values 1.02 | S. cerevisiae deletion strains, locus YJR043C, strain POL32, hits give low values 0.996 | S. cerevisiae deletion strains, locus YJR075W, strain HOC1, hits give low values 1.02 | S. cerevisiae deletion strains, locus YKL190W, strain CNB1, hits give low values 0.996 | S. cerevisiae deletion strains, locus YLR039C, strain RIC1, hits give low values 0.993 | S. cerevisiae deletion strains, locus YLR058C, strain SHM2 (second series), hits give low values 1.01 | S. cerevisiae deletion strains, locus YLR085C, strain ARP6, hits give low values 0.984 | S. cerevisiae deletion strains, locus YLR262C, strain YPT6, hits give low values 1.01 | S. cerevisiae deletion strains, locus YML094W, strain GIM5, hits give low values 1 | S. cerevisiae deletion strains, locus YMR219W, strain ESC1, hits give low values 1 | S. cerevisiae deletion strains, locus YMR263W, strain SAP30, hits give low values 0.989 | S. cerevisiae deletion strains, locus YNL153C, strain GIM3, hits give low values 1 | S. cerevisiae deletion strains, locus YNL298W, strain CLA4 (second series), hits give low values 1.02 | S. cerevisiae deletion strains, locus YNL322C, strain KRE1, hits give low values 1.01 | S. cerevisiae deletion strains, locus YNR030W, strain Alg12, hits give low values 1.01 | S. cerevisiae deletion strains, locus YPL055C, strain LGE1, hits give low values 1.02 | S. cerevisiae deletion strains, locus YPL241C, strain CIN2, hits give low values 1 | S. cerevisiae deletion strains, locus YPR135W, strain CTF4, hits give low values 1.01 | S. cerevisiae strains, strain wild type, hits give low values 1.01
